This is an account of results in PubChem BioAssay AID540333 (Southern Research Specialized Biocontainment Screening …, 2011).

In all, about 10,000 compounds went through this assay and about 320 (3.2%) were called active. Many of the other results were omitted from the sample, so actives are more common in it than they were. Values without a mark were called inactive. Cut-off read from the data, not from the text of the source: active = CPE inhibition mostly above about 9.1% (no sharp cut-off); inactive = mostly below about 7.2%.

The test in a line: antivirals protecting cells from dengue CPE – CPE readout, HTS (AID 540333). The conditions noted are these: Dengue virus CPE inhibition in host cells, at 20 µM; hits give high values.
Turning to `CCCc1nc2c(c(=O)c3ccccc3n2C)c(=O)n1C1CCCCCC1`, the CPE inhibition entry is “inactive”. Consider `CC(C)COP(=O)(c1ccc(N(C)C)cc1)C(Nc1ccccc1)c1cccnc1` (stereo not drawn), for which the CPE inhibition was 0.73%. Take `CC12CCC(C(=O)N3CCCc4ccccc43)(OC1=O)C2(C)C` (stereo not drawn): the CPE inhibition is 0.12%. In the case of `COc1ccccc1NC(=O)c1ccc(NS(=O)(=O)c2ccc(F)c(Cl)c2)cc1` it was “inactive”; in that of `Cc1cccc(N2C(=O)C(Cc3ccccc3)NC2=S)c1` (stereo not drawn), “inactive”; in that of `Cc1noc(C)c1CN(C(=S)NC(C)C)c1ccccc1`, “inactive”. With `CN(C)c1ccc(C(CNS(=O)(=O)c2ccc(F)cc2)c2c[nH]c3ccccc23)cc1` (stereo not drawn), the CPE inhibition is 36.1% (active). `COc1cc(NC(=O)CN2CCC(C)CC2)c(C)cc1[N+](=O)[O-]`: the CPE inhibition entry is “inactive”. For `CC(C)C(=O)NC(=S)Nc1sc2c(c1C(N)=O)CCCC2` the value was “inactive”; for `Cc1ccc(-c2nnc3ccc(SCC(=O)N4CCCc5ccccc54)nn23)cc1`, “inactive”. `Cc1cccc(OCCCC(=O)Nc2ccc(N(C)C)cc2)c1`: the CPE inhibition was 0.66%. For `COC(=O)c1ccc(CNC(=O)COC(=O)C2CCC(C(C)(C)C)CC2)cc1` (stereo not drawn), the CPE inhibition was 0.91%. As to `Cc1cnc(C(=O)OCC(=O)Nc2cccc(S(=O)(=O)N3CCCCC3)c2)cn1`, the CPE inhibition entry is “inactive”.

For the compound `C=CCNC(=O)c1cc(Cl)ccc1[N+](=O)[O-]`, the CPE inhibition entry is “inactive”. For the compound `S=C(NCCc1ccccc1)Nc1ccc(Br)cc1`, the CPE inhibition is 3.17%. Turning to `CN(c1cccc(NC(=O)CN(c2cccc(Cl)c2)S(=O)(=O)c2ccccc2)c1)S(C)(=O)=O`, the CPE inhibition is 3.62%. In the case of `Cc1ccc(NC(=O)c2ccc(OC(F)F)cc2)cc1S(=O)(=O)N(C)C` it was “inactive”; in that of `COc1ccc(/C=C2/C(=O)N(Cc3ccccc3)N=C2C)cc1`, “inactive”; in that of `O=C(Nc1cccc(Cl)c1)Nc1cc(S(=O)(=O)N2CCOCC2)ccc1N1CCCC1`, 8.49%. `Cc1ccc(-c2cc(C(F)(F)F)c(C#N)c(=O)[nH]2)cc1`: the CPE inhibition is 0.3%.

With `CCCN1C(=O)/C(=N\OCC(=O)Nc2ccc(C(C)C)cc2)c2ccccc21`, the CPE inhibition was 8.8%. In the case of `O=C(Cc1cccs1)N/N=C/c1ccco1` it was 0.08%. Regarding `O=C(CNC(=O)c1cccc(Cl)c1)N/N=C/C=C/c1ccccc1`, the CPE inhibition is 0.175%. For `CCC(=O)N/N=C(\C)CC(=O)Nc1ccc(Cl)cc1`, the CPE inhibition is 0.01%. For `Cc1ccc(-n2c(SCC(=O)N/N=C/c3ccc(C)s3)nnc2-c2ccccc2)cc1` the value was 6.83%; for `COc1ccc(-c2nc(NC(=O)c3ccc(OCC(=O)Nc4ccc(F)cc4)c(OC)c3)sc2C)cc1`, 12.6% (active). For `O=C1c2ccccc2C(=O)N1CN(C(=O)COc1ccc(Cl)cc1Cl)c1cccc(F)c1` the value was 3.16%. In the case of `O=C(c1ccc(COc2ccc(Br)cc2)o1)N1N=C(C(F)F)CC1(O)C(F)F` (stereo not drawn) it was 2.42%; in that of `O=C(Cn1c(COc2ccc(Cl)cc2)nc2ccccc21)NCC(F)(F)F`, “inactive”. Turning to `CCn1cc([N+](=O)[O-])c(C(=O)N2N=C(c3ccccc3)CC2c2ccc([N+](=O)[O-])cc2)n1` (stereo not drawn), the CPE inhibition was 1.99%.

As for `COc1cccc(NC(=S)NNC(=O)Cn2nc(C(F)(F)F)cc2C)c1`, the CPE inhibition result is “inactive”. For `O=C(COc1ccccc1-c1ccccc1)NCCN1C(=O)S/C(=C\c2cccnc2)C1=O` the value was 2.91%. With `CCOc1ccc(N=C2NC(=O)/C(=C/C(=O)OC)S2)cc1`, the CPE inhibition is 0.935%.

For the compound `COc1cc(NC(=O)CSc2nc3c(C)ccc(C)c3cc2C)c(C(=O)O)cc1OC`, the CPE inhibition result was “inactive”. For `O=C(N/N=C/c1cc([N+](=O)[O-])ccc1O)NC12CC3CC(CC(C3)C1)C2` the value was 0.635%. With `COc1ccc([C@@H]2[C@@H]3C(=O)N(C(C)(C)C)C(=O)[C@@H]3[C@]3(Cc4ccccc4)C(=O)N(c4ccc(OC)cc4)C(=O)N23)cc1`, the CPE inhibition was 0.525%. For `O=C(CNC1=NCCC1)c1ccc(Cl)cc1`, the CPE inhibition was 0.59%. With `COC(=O)[C@@]12CCCCN1[C@H](c1ccc(-c3ccc(Cl)c(Cl)c3)cc1)[C@H]1C(=O)N(C)C(=O)[C@H]12`, the CPE inhibition is 26.6% (active). Regarding `O=C1c2ccccc2S(=O)(=O)c2cc(C(=O)N3CCN(c4ncccn4)CC3)ccc21`, the CPE inhibition is 0.735%. As for `S=C(NCc1ccncc1)Nc1ccc(Cl)cc1`, the CPE inhibition is 0.775%. For `CCSc1nc2ccccc2n1C(=O)c1ccc(S(=O)(=O)N2CCCCCC2)cc1`, the CPE inhibition is 0.17%. Regarding `Cc1cc(C)c(COc2ccc(/C=N/n3c(C)n[nH]c3=S)cc2)c(C)c1`, the CPE inhibition was 5.91%. Turning to `CC(=O)Nc1ccc(S(=O)(=O)NCCSCc2cccc(Cl)c2)cc1`, the CPE inhibition is 1.06%.

`O=C1N(c2cccc(Cl)c2)C(c2ccc(Cl)cc2)N2CCCN12` (stereo not drawn): the CPE inhibition was 4.13%. Consider `Cc1ccc(S(=O)(=O)Nc2ccc(NC(=O)Nc3ccc(F)cc3F)cc2)cc1`, for which the CPE inhibition was 10.3%.

In the case of `CC12CCC(C/C1=N\N=C1\NC(=O)/C(=C\c3ccc(Cl)cc3)S1)C2(C)C` (stereo not drawn), the CPE inhibition is 12.2% (active).

For `Cc1ccc(NC(=O)CSc2nnc(-c3cccs3)o2)cc1S(=O)(=O)N1CCCCC1`, the CPE inhibition result was “inactive”. As for `COC(=O)c1cnn(-c2nc(OC)cc(OC)n2)c1C`, the CPE inhibition was 0.205%. For `COc1cc(/C=C/C(=O)Nc2nnc(CC(C)C)s2)cc(OC)c1OC` the value was 1.95%; for `CC(C)c1ccc(S(=O)(=O)N2CCN(C(=S)NCc3ccco3)CC2)cc1`, 13.8% (active); for `CCOc1ccc(C(=O)Nc2cccc(-c3nc4ccccc4[nH]3)c2C)cc1[N+](=O)[O-]`, 1.88%. As for `O=C(NC(=S)NC1CCCC1)c1ccccc1Br`, the CPE inhibition is 0.11%.

For the compound `CCO[C@H]1OC(C(N)=O)=C[C@@H](C(C)(C)C)[C@@H]1CCCO`, the CPE inhibition result is “inactive”. Regarding `O=C(OC(C(=O)Nc1cc(Cl)cc(Cl)c1)c1ccccc1)C1=COCCO1` (stereo not drawn), the CPE inhibition was 32.8% (active). Regarding `COC(=O)NNC(=O)COc1ccc2ccccc2c1Br`, the CPE inhibition result is “inactive”. For `COc1cccc(C(C)NC(=O)c2c(F)cccc2Cl)c1` (stereo not drawn) the value was 0.965%; for `CCC1Nc2ncnc(N3CCOCC3)c2N(Cc2ccc(Cl)cc2)C1=O` (stereo not drawn), 0.26%; for `COc1ccc(CCN2C(=O)NC(NC(C)=O)(C(F)(F)F)C2=O)cc1OC` (stereo not drawn), 0.945%.

As for `CC(C)Sc1nnc(CNC(=O)C23CC4CC(CC(C4)C2)C3)n1Cc1ccccc1`, the CPE inhibition was 14.9% (active). As for `COC(=O)c1cc([N+](=O)[O-])ccc1N1CCN(Cc2ccccc2)CC1`, the CPE inhibition was 0.06%. For `Cc1ccccc1NC(=S)NCC(c1cccnc1)N1CCOCC1` (stereo not drawn) the value was “inactive”. In the case of `COc1ccc(N(CC(=O)Nc2cccc([N+](=O)[O-])c2C)S(C)(=O)=O)cc1OC` it was “inactive”; in that of `COc1ccc(NC(=O)CCC2CCCCC2)cc1S(=O)(=O)N1CCCCC1`, 11.6% (active). For `Cc1ccc(SCc2cc(=O)[nH]c(Nc3nc(C)c4ccc(C)cc4n3)n2)cc1`, the CPE inhibition was 2.63%.

On to `Cc1cc(C)nc(NC(=NCCc2c[nH]c3ccccc23)NC(=O)Nc2ccc(Cl)c(Cl)c2)n1`, for which the CPE inhibition was 7.48%. In the case of `O=C(CN1CCOCC1)NN=C1CCCCCCCCCCC1` it was “inactive”. `CCC(=O)NC(c1ccccc1Cl)c1c(O)ccc2ccccc12` (stereo not drawn): the CPE inhibition was 4.07%. For `O=C(Cc1ccccc1)Nc1cc(Cl)ccc1Sc1ccccc1` the value was 0.52%; for `Cc1cc(C)cc(NC(=O)C(OC(=O)c2ccc([N+](=O)[O-])o2)c2ccccc2)c1` (stereo not drawn), 0.445%; for `CCCCNc1c(-c2ccc(-c3cccc(Cl)c3)cc2)nc2ccc(Cl)cn12`, 9.97% (active). In the case of `CCOc1ccc(NS(=O)(=O)c2cc(NC(=O)CCS(=O)(=O)c3ccc(C)cc3)ccc2OC)cc1` it was 0.21%. In the case of `O=C(COC(=O)C12CC3CC(CC(C3)C1)C2)Nc1ccc([N+](=O)[O-])cc1Cl` it was 1.98%; in that of `O=C(CN1C(=O)/C(=C\C=C\c2ccccc2)SC1=S)Nc1ccc(F)cc1`, 1.02%. Take `Cc1ccc(-c2cc3c(n2-c2ccc(C(=O)O)cc2)CCCC3=O)cc1`: the CPE inhibition result is “inactive”. Regarding `CC(=O)Nc1ccccc1C(=O)C(=O)Nc1cccc(C(=O)NCc2ccccc2)c1`, the CPE inhibition result is “inactive”. For `CCc1ccc(-c2nc(NC(=O)c3ccc(OCC(=O)Nc4ccc(F)cc4)c(OC)c3)sc2C)cc1`, the CPE inhibition was 0.375%.

Turning to `Cn1c(SCC(=O)N2c3ccccc3CCc3ccccc32)nnc1-c1cc2ccccc2cc1O`, the CPE inhibition was 11.1% (active). In the case of `CC(=O)c1cc(-c2ccccc2)n(CC(=O)Nc2cccc(C)c2C)c1C` it was 0.49%; in that of `COc1cc2c(cc1OC)CN(C(=S)Nc1c(C)cccc1C)CC2`, “inactive”; in that of `O=C(CNC(=O)c1ccc2ccccc2c1)OCC(=O)N1CCN(S(=O)(=O)c2ccc3ccccc3c2)CC1`, “inactive”. In the case of `CCC(=O)NC(Nc1nc(C)cs1)(C(=O)OC)C(F)(F)F` (stereo not drawn), the CPE inhibition was 0.32%. In the case of `CC(C)CNC(=S)Nc1ccc(S(N)(=O)=O)cc1` it was 0.36%; in that of `CC(C)(C)C1CCC(=NNC(=O)CN(c2ccccc2)S(=O)(=O)c2ccccc2[N+](=O)[O-])CC1` (stereo not drawn), “inactive”; in that of `COC(C(=O)Nc1ccc(Cl)cc1C)c1ccccc1` (stereo not drawn), 1.5%. As for `O=C(NC(=S)Nc1cccc(NC(=O)c2ccccc2)c1)c1cccc([N+](=O)[O-])c1`, the CPE inhibition is 0.91%.

Regarding `CNC(=O)/C(C#N)=C/c1c(N(Cc2ccccc2)Cc2ccccc2)nc2c(C)cccn2c1=O`, the CPE inhibition is 17% (active). Turning to `Cc1ccc(C2=[N+]([O-])C(C)(C)N(O)C2(C)C)cc1`, the CPE inhibition entry was “inactive”.

For `C[C@@]12C(=O)Nc3ccc(Br)cc3C(=O)N1[C@H]1c3cc(Cl)ccc3OC[C@@H]1[C@@H]2c1ccccc1`, the CPE inhibition is 18.8% (active).

In the case of `S=C(Nc1ccc(Oc2ccc(NC(=S)NC3CCCCC3)cc2)cc1)NC1CCCCC1`, the CPE inhibition is 25.8% (active). For `O=C(CSc1nnc(-c2n[nH]c3ccccc23)n1-c1ccccc1)Nc1ccccc1Cl`, the CPE inhibition was 19% (active). As for `CSCCC(NS(=O)(=O)c1ccc(Cl)cc1)C(=O)OCc1cccc(Cl)c1` (stereo not drawn), the CPE inhibition is 12% (active). With `COc1ccc(CN2C[C@H](Cc3ccccc3)[C@@H](CC(=O)Nc3ccccc3)C2=O)cc1`, the CPE inhibition was 13.5% (active). In the case of `O=C(CSCc1ccc([N+](=O)[O-])cc1)NC1CC1` it was 2.12%.
